# Shown are actives, neighbours in structure and some others; about 2.4% of the full set was active somewhere.
# POLB inh = DNA polymerase beta (human) inhibition. 1.3% of 340,000 active. Pol beta primer extension/strand displacement, fluorescence kinetic. P06746. Potency, µM (highest dose often 114 µM), for the others: at the top dose activity change, negative = inhibition, actives largely listed as inhibitors; further: on the % scale 0 is the no-effect control and ±100 the full control effect
#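 Kinetic readout of DNA synthesis with strand displacement by Pol beta. Compound and 10 nM enzyme sit 15 min at room temperature; 50 nM substrate starts the reaction, read immediately and at 10 min.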
# POLI inh = DNA polymerase iota (human) inhibition; Potency, µM (titrated, usually from 115 µM), for inactives: top-dose activity, negative = inhibition, actives largely listed as inhibitors; Q9UNA4; Pol iota fluorescent replication assay, 10 min; 1% of 390,000 active
# Target sequence (Q9UNA4 whole entry, looked up): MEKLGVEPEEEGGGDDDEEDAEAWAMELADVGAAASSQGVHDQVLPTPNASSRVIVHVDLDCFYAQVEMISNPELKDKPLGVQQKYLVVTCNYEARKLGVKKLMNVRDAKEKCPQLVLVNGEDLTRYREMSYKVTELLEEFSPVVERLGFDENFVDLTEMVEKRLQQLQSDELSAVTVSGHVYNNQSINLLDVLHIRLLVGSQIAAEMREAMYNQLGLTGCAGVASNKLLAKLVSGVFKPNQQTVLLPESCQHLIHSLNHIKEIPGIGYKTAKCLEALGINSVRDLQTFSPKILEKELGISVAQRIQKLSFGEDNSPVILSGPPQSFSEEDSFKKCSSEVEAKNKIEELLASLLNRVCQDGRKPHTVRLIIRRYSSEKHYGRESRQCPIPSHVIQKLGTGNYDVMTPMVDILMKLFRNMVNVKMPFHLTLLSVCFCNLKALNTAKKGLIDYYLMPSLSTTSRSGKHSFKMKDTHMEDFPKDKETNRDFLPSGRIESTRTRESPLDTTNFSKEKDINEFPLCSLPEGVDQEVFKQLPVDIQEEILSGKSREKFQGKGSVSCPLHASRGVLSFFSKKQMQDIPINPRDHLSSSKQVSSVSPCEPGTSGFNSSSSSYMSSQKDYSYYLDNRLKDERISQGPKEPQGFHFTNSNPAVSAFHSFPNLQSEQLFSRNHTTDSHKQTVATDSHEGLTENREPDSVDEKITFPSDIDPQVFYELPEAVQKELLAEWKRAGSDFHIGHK
#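 Fluorescent replication assay read twice, at 0 min and 10 min after adding 50 nM (final) substrate. Enzyme (10 nM) and compounds were first incubated 15 min at room temperature; enzyme-free buffer wells were negative controls.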
# POLK inh = DNA polymerase kappa (human) inhibition. 0.53% of 400,000 active. purified Pol kappa, fluorescent DNA synthesis assay, 10 min. Q9UBT6. Potency, µM (top dose mostly 107 µM), without a hit: at the highest dose activity, negative = inhibition, usual class: inhibitors. AID 588579; further: on the % scale 0 is the no-effect control and ±100 the full control effect
#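 First, compounds were pin-transferred onto 10 nM Pol kappa. After 15 min at room temperature, substrate was added to 50 nM final. Fluorescence was then measured kinetically at 0 and 10 min.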
# FEN1 inh = blocks human flap endonuclease 1 | P39748 | Recombinant FEN1 flap cleavage, fluorescence, 15 min | Potency, µM (series often up to 114 µM), without a hit: top-dose activity change, negative = inhibition, most hits filed as inhibitors | 0.35% of 390,000 active | AID 588795; further: on the % scale 0 is the no-effect control and ±100 the full control effect; nearly all actives have a fitted effect of over 65% in size
#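 Nuclease activity of 10 nM FEN1 was measured after 15 min of room-temperature exposure to titrated compounds, by adding 50 nM flap substrate and reading plates at 0 and 15 min.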
# WRN helicase inh-1 = inhibitors of human WRN helicase; Q14191; WRN helicase unwinding, fluorescent forked duplex, kinetic; Potency, µM (doses to about 114 µM), without a hit: at the top dose activity change, negative = inhibition, usual class: inhibitors; 0.46% of 360,000 active; AID 651768; further: on the % scale 0 is the no-effect control and ±100 the full control effect; nearly all actives have a fitted effect of over 55% in size
#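 Fluorescence dequenching readout, ex 525 nm/em 598 nm, kinetic mode: forked duplex DNA (100 nM final) with adjacent fluorophore and quencher unwound by WRN (20 nM final) with 2 mM ATP. Compound preincubation 15 min, room temperature.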
# Pol eta inh = blocks human DNA polymerase eta activity; Q9Y253; recombinant Pol eta, fluorescent DNA replication assay; Potency, µM (doses to about 114 µM), for inactives: top-dose activity change, negative = inhibition, hits mostly inhibitors; 1.2% of 390,000 active; AID 588591; further: on the % scale 0 is the no-effect control and ±100 the full control effect
#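 Pol eta at 10 nM preincubated with compounds 15 min at room temperature; reaction started with fluorescent substrate (50 nM final) and read kinetically at 0 and 10 min.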
# WRN helicase inh-2 = WRN helicase inhibition, cherry-pick retest; 63% of 610 active; WRN helicase DNA unwinding, fluorescence kinetic; Potency, µM (doses to about 57.1 µM), for inactives: at the top dose activity, negative = inhibition, actives largely listed as inhibitors; shares compounds with WRN helicase inh-1; further: nearly all actives have a fitted effect of over 65% in size
# TO displacement = counter-screen for WRN helicase inhibitors: DNA binding; shares compounds with WRN helicase inh-1; thiazole orange DNA binding displacement, fluorescence; Potency, µM (top dose mostly 57.1 µM), for inactives: at the highest dose activity change, negative = inhibition, hits mostly inhibitors; 10% of 610 active;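 further: drop in dye fluorescence marks compound binding to DNA; on the % scale 0 is the no-effect control and ±100 the full control effect; nearly all actives have a fitted effect of over 60% in size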
# BLM helicase inh = blocks human BLM helicase in WRN counterscreen; shares compounds with WRN helicase inh-1; Recombinant BLM helicase DNA unwinding, red fluorescence; Potency, µM (top dose mostly 57.1 µM), inactives show top-dose activity change, negative = inhibition, hits mostly inhibitors; 60% of 610 active; further: nearly all actives have a fitted effect of over 60% in size
# Starred values were filed as active, the others as inactive; i = inactive; ? = inconclusive; nt = not tested or not shown; [ ] = another dose, or the depositor's remark. The call rests on the fitted dose curve; in most records, active means well fitted curve in the direction sought with a large enough effect; inconclusive means small, poorly fitted or top-dose-only effect, or another doubt; inactive means no such curve, though single readings can be large; an effect the other way counts as inactive or inconclusive. Potency means the concentration at half of the fitted maximal effect.
SMILES,POLB inh,POLI inh,POLK inh,FEN1 inh,WRN helicase inh-1,Pol eta inh,WRN helicase inh-2,TO displacement,BLM helicase inh
COc1ccccc1OCCSc1nc(-c2ccc(C(C)(C)C)cc2)nc2cc(=O)[nH]n12,12%,-18%,-6%,-27%,nt,?,?,?,27µM*
COc1ccc(OC)c2nc3c(C(=O)NCCN(C)C)cccc3nc12,nt,?,?,14µM*,13µM*,?,14µM*,11µM*,22µM*
CC[C@@H]1/C=C(\C)C[C@H](C)C[C@H](OC)[C@H]2O[C@@](O)(C(=O)C(=O)N3CCCC[C@H]3C(=O)O[C@H](/C(C)=C/[C@@H]3CC[C@H](Cl)[C@H](OC)C3)[C@H](C)[C@@H](O)CC1=O)[C@H](C)C[C@@H]2OC,nt,nt,-2%[19.4 µM],nt,nt,nt,nt,nt,nt
COc1cc(OC)c(C(=O)NCc2nc(-c3ccccc3)no2)cc1OC,-27%,-9%,0%,-14%,nt,-15%,nt,nt,nt
Cc1[nH]c2ccccc2c1/C=C/c1ccnc2ccccc12,nt,25%,6%,?,nt,nt,nt,nt,nt
Cn1c(SCC(=O)NCC2CCCO2)nc2scc(-c3ccccc3)c2c1=O (stereo unspecified),nt,25%,-9%,-4%,-3%,-21%,nt,nt,nt
CN(N=O)c1ccc(/C=C/c2ccnc3ccccc23)cc1,nt,?,-3%,-4%,nt,nt,nt,nt,nt
O=[N+]([O-])c1cc(Cl)ccc1N1CCCC1,8%,43%,1%,-3%,3%,-12%,nt,nt,nt
COc1cc(/C=C2\C(=O)N(CCC#N)N=C2C)ccc1OCC(=O)Nc1ccccc1,25%,?,-18%,?,?,-3%,?,-4%,17µM*
CCN(C(=O)COC(=O)c1cc2c(s1)CCC(C)C2)c1c(N)n(Cc2ccccc2)c(=O)[nH]c1=O (stereo unspecified),nt,?,-7%,1%,-3%[11.6 µM],?,nt,nt,nt
Cc1cc(C)c(NC(=O)CS(=O)CC(=O)Nc2ccc(N3CCOCC3)cc2)c(C)c1 (stereo unspecified),11%,13%,-14%,0%,-4%,-17%,nt,nt,nt
COc1cc(/C=C2\SC(=Nc3cccnc3)NC2=O)cc(OC)c1OC,23%,60%,-4%,-17%,13µM*,?,-16%,-5%,-16%
Cc1ccc2c(c1)C1C=CCC1C(C(=O)NCCCN1CCOCC1)N2 (stereo unspecified),nt,49%,-18%,-24%,-1%,-4%,nt,nt,nt
CC1=C(C)CS(=O)N(S(=O)(=O)c2ccccc2)C1 (stereo unspecified),7%,?,-11%,?,40µM*,-9%,-13%,-5%,-17%
CCCc1cc(CN2CCOCC2)c(O)c(CN2CCOCC2)c1O,nt,-14%,-15%,1%,18µM*,-13%,-13%,-3%,-25%
C=CCN1[C@@H](C(C)C)COCCS1(=O)=O,nt,26%,-1%,19%,nt,nt,nt,nt,nt
COc1ccc(NC(=O)/C(Cl)=C(/Cl)S(=O)(=O)Cc2ccccc2)cn1,4%,?,-8%,-16%,12µM*,?,?,-11%,-30%
CN(C)c1ccc(CN(Cc2ccco2)C(=O)c2ccc(F)cc2)cc1,26%,47%,9%,1%,nt,nt,nt,nt,nt
FC(F)(F)c1cc(-c2ccco2)nc(NCc2cccs2)n1,1%,8%,-10%,-22%,-24%,?,nt,nt,nt
COc1cc(/C=C2\SC(=S)N(NC(=O)c3cccc(O)c3)C2=O)ccc1O,16µM*,40µM*,-40%,?,32µM*,?,22µM*,3.8µM*,22µM*
CCOc1ccc(NC(=O)CN(C)C(=O)c2cc(-c3ccco3)nc3ccccc23)cc1OCC,nt,24%,0%,-14%,-4%,-9%,nt,nt,nt
Cc1ccc(-c2[nH]ncc2CNCc2ccccc2)cc1,nt,12%,3%,15%,nt,nt,nt,nt,nt
CC(=O)Nc1ccn(C2CC3OCC(NC(=O)C(Cc4ccccc4)NC(=O)OC(C)(C)C)C3O2)c(=O)n1 (stereo unspecified),nt,8%,12%,6%,nt,nt,nt,nt,nt
COc1ccc(-n2c(O)c(/C=N/NS(=O)(=O)c3ccc(C)c([N+](=O)[O-])c3)c3ccccc3c2=O)cc1OC,-27%,?,-19%,-10%,?,-16%,19µM*,295%,22µM*
Fc1ccc(Nc2nc3nonc3nc2Nc2cccc(C(F)(F)F)c2)cc1,16%,-16%,-4%,?,nt,3%,nt,nt,nt
COc1ccc([C@@H]2C=C(C(=O)O)O[C@H](OCCCCO)C2)cc1,15%,24%,-4%,14%,3%,-19%,nt,nt,nt
CC1(C)OC(=O)C(=Cc2ccc(-c3ccc(S(N)(=O)=O)cc3)o2)C(=O)O1,4%,?,?,-18%,?,50µM*,?,-10%,?
N=C(N)c1ccc(N=Nc2c(O)ccc3c2[nH]c2ccccc23)cc1,nt,-10%,79µM*,28µM*,11µM*,40µM*,8.6µM*,24µM*,19µM*
CO[C@H]1C[C@@H]2CC[C@@H](C)[C@@](O)(O2)C(=O)C(=O)N2CCCC[C@H]2C(=O)O[C@H]([C@H](C)C[C@@H]2CC[C@@H](OC(=O)C(C)(CO)CO)[C@H](OC)C2)CC(=O)[C@H](C)/C=C(\C)[C@@H](O)[C@@H](OC)C(=O)[C@H](C)C[C@H](C)/C=C/C=C/C=C/1C,nt,nt,-1%[19.4 µM],nt,nt,nt,nt,nt,nt
